# Reference: PubChem BioAssay (Tox21)
# Results filed as inconclusive are left out. A number with no mark means an inactive call. Active and inactive are the calls of the source. Calls come from the whole dose curve; as a rule, active = well fitted cell-killing curve with a large enough effect in the repeat runs; inconclusive = weak or mixed curves, or effect the other way; inactive = flat fitted curve, though single readings scatter.
# Test: cAMP Responsive Elements (CRE) small molecule agonists, cell-based qHTS assay: qHTS cell viability counter screen (AID 2060914);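 note: viability read after 3 h of compound exposure; nearly all actives have a fitted effect of over 50% in size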
# Conditions: CRE-bla HEK293T viability, CellTiter-Glo luminescence, 5 h; series mostly up to 92.4 µM; activity change, negative = cytotoxicity: at the top concentration
# Method in brief: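 CRE-bla HEK 293T cells, plated 18 h at 37 °C, were exposed to compounds for 3 h at 37 °C/5% CO2. Viability was then measured in the same wells by CellTiter-Glo luminescence after 30 min at room temperature.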
# % is set by controls: 0 for no effect and ±100 for the full control effect; potency is the fitted concentration of half-maximal effect.
Structure (SMILES),"activity change, negative = cytotoxicity",Potency
COc1cccc(OC)c1C(=O)O,9.51%,
CC/C(=C(\c1ccccc1)c1ccc(OCCN(C)C)cc1)c1ccccc1,,inactive
CCCC(C)CCC(C)=O (configuration not stated),-0.0763%,
O=C(Cl)c1ccc(F)c(Cl)c1,-0.536%,
C#CC(O)CCC (configuration not stated),-9.57%,
COc1cc([C@@H]2c3cc4c(cc3[C@@H](O[C@@H]3O[C@@H]5CO[C@@H](C)O[C@H]5[C@H](O)[C@H]3O)[C@H]3COC(=O)[C@H]23)OCO4)cc(OC)c1O,1.53%,
NC(=O)c1ccccc1C(N)=O,-0.496%,
COC(=O)C1=C(C)NC(COC(N)=O)=C(C(=O)OC(C)C)C1c1cccc(Cl)c1Cl (configuration not stated),8.99% [at 42.5 µM],
Cc1occc(=O)c1O,,inactive
O=C1C=CC(=O)O1,0.134%,
CC(C)(C)c1csc(-c2cc3cc(OCc4ccccc4CC(=O)O)ccc3o2)n1,-19.7%,
O=c1cc(-c2ccccc2)oc2ccc3ccccc3c12,,21.7 µM (active)
CCOCC(=O)O,,inactive
O=[N+]([O-])c1ccc(O/N=C/c2cc(Br)c(O)c(Br)c2)c([N+](=O)[O-])c1,-0.349%,
CN(C)[C@@H]1C(=O)C(C(N)=O)=C(O)[C@@]2(O)C(=O)C3=C(O)c4c(O)cccc4C[C@H]3C[C@@H]12,9.34% [at 42.5 µM],
CCCCCNCCCCC,,inactive
CN(C)CCCCl,0.638%,
CC(=O)c1cccc([N+](=O)[O-])c1,-3.07%,
O=CN1CCCCC1,15%,
CCN(CCC#N)c1ccc(N=Nc2ccc([N+](=O)[O-])cc2)cc1,14.7%,
O=C1c2ccccc2C(=O)c2c(O)ccc(O)c21,-10%,
CC1=CCC(=C(C)C)CC1,3.88%,
